GLP-1R inv ag = GLP-1 receptor (human) inverse agonism; P43220; actives 1.6% (n = 410,000); AID 624417; Potency, µM (top dose mostly 38.3 µM), for inactives: at the highest dose activity change, negative = inhibition, actives largely listed as inhibitors; HEK293 GLP-1R CRE-luciferase, luminescence, 24 h; GLP-1R form is constitutively active; note: potency is the fitted concentration of half-maximal effect; % is set by controls: 0 for no effect and ±100 for the full control effect; nearly all actives have a fitted effect of over 55% in size
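Cells are plated, allowed 12 hours at 37 deg C, then treated with compounds for 24 hr before luciferase detection reagent is added and luminescence is read after 12 min at room temperature. The HEK293 line carries constitutively active GLP-1R with a cAMP-responsive reporter.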
hERG WT inh = KCNH2 (human, wildtype) channel inhibition; AID 720551; activity change, % at 1.84 µM; actives 0.37% (n = 340,000); U2OS, BacMam KCNH2, thallium flux FluxOr; active compounds read low; Q12809;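 active = maximum activity change below -70%; inconclusive = maximum activity change between -70% and -50%; inactive = maximum activity change above -50%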; note: % is set by controls: 0 for no effect and ±100 for the full control effect
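U2OS cells were transduced with wild-type KCNH2 virus (2.03 x 10^8 / mL) for 4 h at room temperature, then cultured overnight at 37 C. Thallium flux was read with FluxOr dye. Rate constants were normalized to DMSO controls.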
GLP1R cytotox = cytotoxic in the GLP-1 receptor inverse agonist counter-screen; actives 0.13% (n = 410,000); AID 624418; Potency, µM (series often up to 38.3 µM), for the others: top-dose activity change, negative = inhibition, actives largely listed as inhibitors; HEK293 cAMP-luciferase reporter cells, luminescence, 24 h;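 note: loss of luciferase light is scored as toxicity; potency is the fitted concentration of half-maximal effect; % is set by controls: 0 for no effect and ±100 for the full control effect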
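MLSMR compounds, 24 hr on cells at 37 deg C/5% CO2; luminescence after luciferase reagent (12 min RT). Inhibition counted as the undesired cytotoxic outcome.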
GLS inh = blocks human kidney-isoform glutaminase activity | AID 624170 | Potency, µM (top dose mostly 45.5 µM), for the others: at the highest dose activity change, negative = inhibition, actives largely listed as inhibitors | actives 0.21% (n = 410,000) | O94925 | GLS enzymatic activity, qHTS titration; note: potency is the fitted concentration of half-maximal effect; % is set by controls: 0 for no effect and ±100 for the full control effect
Target sequence (O94925 whole entry, looked up, canonical isoform): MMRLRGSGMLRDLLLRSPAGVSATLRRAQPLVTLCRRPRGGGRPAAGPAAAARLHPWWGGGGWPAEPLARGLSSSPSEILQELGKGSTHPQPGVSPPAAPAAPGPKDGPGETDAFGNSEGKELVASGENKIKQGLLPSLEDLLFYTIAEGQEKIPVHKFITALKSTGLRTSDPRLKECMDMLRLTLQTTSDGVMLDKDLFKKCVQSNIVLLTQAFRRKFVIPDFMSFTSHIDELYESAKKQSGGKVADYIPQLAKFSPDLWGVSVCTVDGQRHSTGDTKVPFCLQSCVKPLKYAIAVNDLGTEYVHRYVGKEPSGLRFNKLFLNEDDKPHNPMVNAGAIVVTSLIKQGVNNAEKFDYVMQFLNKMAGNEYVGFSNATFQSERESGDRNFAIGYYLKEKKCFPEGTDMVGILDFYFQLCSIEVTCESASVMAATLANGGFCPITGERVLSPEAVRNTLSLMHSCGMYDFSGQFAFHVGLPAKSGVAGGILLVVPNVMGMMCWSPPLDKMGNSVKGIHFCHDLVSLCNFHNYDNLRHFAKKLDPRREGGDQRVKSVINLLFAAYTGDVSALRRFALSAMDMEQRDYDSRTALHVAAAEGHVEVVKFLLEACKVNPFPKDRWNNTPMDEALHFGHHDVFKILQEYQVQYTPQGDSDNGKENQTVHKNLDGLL
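hKGA in 45 mM KH2PO4 (pH 8.2), 0.02% Tween-20 with compound, then 1mM L-Glutamine (stock as added) plus glutamate oxidase/HRP/Amplex red coupling mix. Fluorescence read initially and after 30 min at RT; signal change reflects glutamate formation.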
KCNH2 3.1 inh = KCNH2 3.1 (human) potassium channel inhibition; U2OS KCNH2 3.1, thallium flux FluxOr; active compounds read low; activity change, % (tested at about 1.8 µM); actives 0.95% (n = 340,000); AID 720553;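 active = maximum activity change below -70%; inconclusive = maximum activity change from -70% to -50%; inactive = maximum activity change above -50%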;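 note: thallium influx rate constant from kinetic fluorescence after stimulation buffer; % is set by controls: 0 for no effect and ±100 for the full control effect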
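Thallium flux read-out: FluxOr dye with Red40 quencher in HBSS/HEPES, 45 min at RT. Rate constants from kinetic reads were normalized to positive and negative DMSO controls. Cells: U2OS virally expressing the 3.1 isoform.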
GLP1R ag = activates the human GLP-1 receptor | P43220 | HEK293 GLP-1R CRE-luciferase, luminescence, 4-6 h; cells express a hypersensitive GLP-1R form | Potency, µM (doses to about 45.6 µM), for the others: top-dose activation, most hits filed as activators | actives 0.007% (n = 380,000); note: potency is the fitted concentration of half-maximal effect; % of control where 0% means no effect
Numbers without * were called inactive; ? = inconclusive; nt = not tested or not shown. Shown are actives, neighbours in structure and some others; about 2.8% of the full set was active somewhere. Unless noted, calls come from the whole dose curve; as a rule, active = well fitted curve in the direction sought with a large enough effect; inconclusive = small, poorly fitted or top-dose-only effect, or another doubt; inactive = no such curve, though single readings can be large; an effect the other way counts as inactive or inconclusive.

SMILES	GLP-1R inv ag	hERG WT inh	GLP1R cytotox	GLS inh	KCNH2 3.1 inh	GLP1R ag
Cc1ccccc1C(=O)NNC(=S)Nc1cccc(C(F)(F)F)c1	?	10.3	-29.2%	17.8µM*	-4.3	-0.3%
CN(C(=O)c1ccccc1[N+](=O)[O-])c1ccccc1C(=O)NCc1ccccc1	6.2%	1.9	11.0%	9.5%	-0.8	-1.8%
Cn1cc(CNCc2cn(C)nc2-c2ccc(C3CCCCC3)cc2)cn1	7.94µM*	27.4	-0.5%	-0.5%	13.2	19.1%
Cc1ccc(CNC(=O)c2ccc(Cl)c(S(=O)(=O)N3CCCCC3)c2)cc1	10µM*	2.4	2.9%	3.8%	-6.1	1.7%
CCOCCCN(C)C1CCN(C(=O)c2oc3ccccc3c2NC(=O)Cc2ccc([N+](=O)[O-])cc2)CC1	?	-102.3*	-12.6%	9.8%	-100.1*	10.3%
COc1cc(C)c(CN2CCC(Cc3ccccc3)CC2)cc1C	?	35.9	-7.6%	-0.8%	-27.6	1.8%
CCOC(=O)C1CCCN(C(=O)c2cc(-c3ccco3)nc3ccccc23)C1 (centres undefined)	17.2%	-1.5	-2.9%	12.6µM*	30.6	1.2%
COc1cc2[nH]c(C(=O)N3CCc4ccccc43)cc2c(OC)c1OC	-14.7%	nt	-2.3%	6.8%	-11.4	13.8%
CC1CCCN(C(=O)c2cc3ccc4cccnc4c3[nH]2)C1 (centres undefined)	6.31µM*	nt	-1.9%	-11.0%	nt	nt
NC(=S)NN=C(c1ccc(F)cc1)C1CC1	?	-3.0	10µM*	30.3%	0.4	-5.5%
OCCC#Cc1ccc(CN2CCN(CCc3ccccc3)C(CCO)C2)cc1 (centres undefined)	-18.2%	9.1	-9.8%	11.4%	3.9	5.2%
OCCCN=c1cc(-c2ccccc2)oc2ccc(Cl)cc12	?	-1.0	?	5.1%	-15.2	-27.7%
COc1ccc(CNC(=O)CSCc2cnn(-c3ccccc3)c2-n2cccc2)cc1OC	-24.4%	nt	-11.4%	8.2%	nt	nt
COc1ccc(NC(=O)CN2C(=O)NC(C)(C3CC3)C2=O)c(OC)c1 (centres undefined)	0.0%	-6.3	-3.0%	-0.1%	7.5	1.7%
CCOc1ccc(C(=O)C(C)OC(=O)C2CCN(c3ccc(C(F)(F)F)cn3)CC2)cc1 (centres undefined)	8.91µM*	-2.2	0.7%	0.8%	-7.7	11.7%
Cc1ccc(-c2nnc(-c3ccccc3)c(N3CCOCC3)n2)cc1	0.0%	-15.2	-16.4%	-5.6%	-3.5	-0.1%
COc1cccc(C2C(C#N)=C(N)OC(C(C)(C)C)=C2C#N)c1 (centres undefined)	3.4%	-3.6	0.0%	28.7%	-189.2*	-0.8%
NC(=O)C1CCCN(CC(=O)Nc2ccccc2C(=O)NC2CC2)C1 (centres undefined)	25.0%	21.0	-9.1%	0.3%	4.4	24.8%
FC(F)(F)Oc1ccc(Nc2nc(N3CCOCC3)nc(N3CCOCC3)n2)cc1	?	11.5	0.3%	?	-77.2*	-4.7%
COc1ccc(CNC(=O)COc2ccc(S(=O)(=O)N3CCCCC3)cc2)cc1	-7.9%	-130.7*	-2.4%	-7.0%	-13.0	5.1%
Cc1ccc(N2C(=O)N(CC(=O)Nc3c(C)cc(C)cc3Cl)C(=O)C2C)cc1 (centres undefined)	10µM*	-6.7	-7.1%	-3.5%	-3.1	16.1%
O=C(CCN1C(=O)c2ccccc2S1(=O)=O)Nc1ccc(Cl)cc1	-14.7%	4.6	-1.2%	-2.2%	-84.1*	-3.7%
COc1ccc(C(=O)C2CCCN(C(=O)c3cccc(Cn4cccn4)c3)C2)cc1F (centres undefined)	14.5%	1.9	-8.1%	-3.2%	14.4	-2.0%
O=C(Nc1c(C(=O)N2CCN(c3ccccn3)CC2)oc2ccccc12)c1ccc([N+](=O)[O-])cc1	1.8%	?	-3.6%	-5.6%	-104.8*	15.7%
CCCCn1c(O)c(/C=C/C=C/C=Nc2ccccc2)sc1=S	?	-3.3	?	-21.6%	-39.6	0.0%
SMILES	GLP-1R inv ag	hERG WT inh	GLP1R cytotox	GLS inh	KCNH2 3.1 inh	GLP1R ag
O=C(O)c1ccc(N/N=C/c2c(F)cccc2Cl)cc1	5.01µM*	-1.2	-2.2%	11.7%	3.6	-4.6%
Cc1ccc(S(=O)(=O)N2CCC(=O)N(C(COCc3ccc(Cl)cc3)Cc3ccccc3)CC2)cc1 (centres undefined)	11.2µM*	8.6	0.0%	-1.1%	?	7.9%
COc1ccc(C)cc1NC(=O)C(Cc1ccccc1)NS(=O)(=O)c1ccc(Br)s1 (centres undefined)	?	nt	-17.7%	-3.5%	nt	nt
Cc1ccc(CNC(=S)Nc2ccc3c(c2)c(=O)n(C)n3Cc2cccc(C(F)(F)F)c2)cc1	?	nt	-28.8%	8.1%	nt	-1.6%
Cc1cc(=O)n2[nH]c(NC(=O)c3cccc(Cl)c3)nc2n1	4.8%	nt	0.9%	-1.4%	nt	nt
O[C@H]1CN(Cc2cccs2)[C@@H](c2ccccc2)C[C@@H]1n1cc(-c2ccc(F)cc2)nn1	10µM*	-6.9	-10.6%	9.3%	-13.1	-4.8%
COc1ccc(-c2onc(C)c2C)cc1S(=O)(=O)N1CCN(c2ccc(Cl)cc2)CC1	2.0%	nt	15.3%	0.5%	nt	nt
COCCN(C(=O)COC(=O)c1ccccc1Nc1ccccc1)c1c(N)n(Cc2ccccc2)c(=O)[nH]c1=O	12.6µM*	2.1	-14.3%	2.6%	-0.7	8.5%
COc1cnc(-c2ccccc2)nc1Oc1cccc(C)c1C	11.2µM*	-14.7	16.6%	0.4%	-1.5	4.7%
COc1ccc(CN2CCCC(C(=O)c3ccc(SC)cc3)C2)cc1Cn1cccn1 (centres undefined)	?	-96.0*	0.0%	-12.4%	-81.5*	?
Cc1cc(C(F)(F)F)c(C#N)c(SCC(=O)NC(C)(C)C)n1	-2.8%	9.9	24.9%	-1.4%	?	15.3%
COc1ccc2[nH]c3c(=O)n(Cc4ccc(C(=O)N5CCCC5)cc4)c(=S)[nH]c3c2c1	20.1%	nt	0.2%	10µM*	22.8	1.7%
CC(C)CC(C(=O)Nc1oc(-c2ccccc2)c(-c2ccccc2)c1C#N)N1C(=O)c2ccccc2C1=O (centres undefined)	10µM*	-1.5	-25.3%	-4.9%	-19.3	-8.4%
CS(=O)(=O)c1ccc2nnn(OCC(=O)Nc3ccc(Br)cc3Br)c2c1	10µM*	-9.6	-6.3%	-12.2%	-4.5	4.1%
COc1cc(NS(=O)(=O)c2cc(C)ccc2OC)c(OC)cc1Cl	-41.7%	9.9	-0.5%	17.4%	11.9	0.8%
CN(C)CC(O)c1ccc(C=Cc2ccc(Cl)cc2)cc1 (centres undefined)	?	0.0	?	4.2%	-110.4*	7.9%
